Data: PubChem BioAssay AID652039 (The Scripps Research Institute Molecular Screening Center, 2013)
Hit rate of the full screen: of about 370,000 compounds, about 3,300 (0.89%) were called active. The list comes from a sample in which actives are over-represented; it also holds similar structures and randomly drawn compounds. Unmarked numbers belong to inactive results.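 How the source made its calls: active means activation above the mean of all tested compounds plus 3 SD, computed per campaign excluding outliers beyond control limits (cut at about 13% in these data); inactive means the rest.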

The molecules below were run against Kallikrein-7 (Homo sapiens) (UniProt P49862) (assay: activation of human kallikrein-7 proenzyme – biochemical, fluorescence intensity, primary screen (AID 652039)). Conditions: purified proKLK7, EDANS-DABCYL substrate fluorescence; at 7 µM; active compounds read high; 100% is mature enzyme control, 0% vehicle.
Kallikrein-7 (Homo sapiens), sequence (P49862 whole entry, looked up): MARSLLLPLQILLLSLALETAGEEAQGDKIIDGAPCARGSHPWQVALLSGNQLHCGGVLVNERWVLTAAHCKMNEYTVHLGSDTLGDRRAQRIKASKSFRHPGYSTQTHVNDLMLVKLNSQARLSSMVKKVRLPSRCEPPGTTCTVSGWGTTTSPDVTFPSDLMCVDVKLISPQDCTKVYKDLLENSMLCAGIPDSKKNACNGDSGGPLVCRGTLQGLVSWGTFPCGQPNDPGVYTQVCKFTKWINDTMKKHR
With `Cc1cc(=O)oc2c1ccc1ccccc12` the activation was -3.76%.
Molecule `COCc1cc(C)nc(SCC(=O)Nc2cccc(C)c2)c1C#N` has an activation of 0.51%.
With `COC(=O)[C@]12C[C@H](CC(=O)NCCc3ccccc3OC)C(=O)N(Cc3ccco3)C1=C[C@H](C(C)C)O[C@@H]2C1CC1` the activation was 0.66%.
In the case of `CCOC(=O)c1c(NC(=S)Nc2ccccc2)sc2c1CCN(C)C2`, the activation is reported as 33.8% (active).
With `CC(=O)c1ccc(NC(=O)CSc2nc3ccccc3c(=O)n2CCCN2CCOCC2)cc1` the activation was 0.28%.
`Cc1csc(OCC(=O)Nc2ccc(C)c(C)c2)n1` gave an activation of 0.44%.
`CC(=O)c1cc(-c2ccc3ccccc3c2)c(=O)n2c1CCC2` showed an activation of 0.82%.
Molecule `C=CCN1C(=O)[C@@H](CC(=O)NCCCOCCCC)[C@]2(C(=O)OCC)CCCCC/C=C/12` has an activation of 0.01%.
With `O=S1(=O)c2c(NCc3ccco3)cccc2Oc2ccccc2CN1Cc1cn(Cc2cccc(C(F)(F)F)c2)nn1` the activation was -9.73%.
In the case of `O=C(OC1CCOC1=O)c1ccc(-c2nc3ccccc3s2)s1` (stereo not drawn), the activation is reported as 25.6% (active).
In the case of `CC(C)(C)OC(=O)NCc1cc(F)ccc1/C=C/S(=O)(=O)NCCc1ccccc1`, the activation is reported as 0.29%.
In the case of `C=CCn1c(SCC(N)=O)nnc1-c1ccccc1OC`, the activation is reported as -0.28%.
`C=CS(=O)(=O)N(Cc1nnn(Cc2ccccc2)c1Br)[C@H](C(=O)OC)C(C)C` was tested, and the activation was -0.36%.
In the case of `COc1ccc2c(c1)CCc1cn3ncc(C#N)c3nc1-2`, the activation is reported as 47% (active).
For `CCCC[C@H](C(=O)N(CC)c1ccccc1)[C@@H](O)c1ccc2ccccc2c1`, the activation was 0.3%.
`C=CCN1[C@@H](Cc2ccccc2)COc2cccc(N3CCSCC3)c2S1(=O)=O` was tested, and the activation was 0.85%.
With `CCC(Oc1ccccc1)C(=O)OCC(=O)Nc1c(C)nn(-c2ccccc2)c1C` (stereo not drawn) the activation was -0.3%.
`COc1cc(C(=O)N2C(=O)c3cccc(N)c3C2=O)cc(OC)c1OC` was tested, and the activation was 50.3% (active).
Molecule `COc1ccc(CNC(=O)C(C)n2nc(C)c3c(C)n(-c4ccccc4)nc3c2=O)c(OC)c1` (stereo not drawn) has an activation of 0.01%.
For `COc1cccc(N(C)C(=O)[C@@H](C)[C@@H](O)c2ccc3ccccc3c2)c1`, the activation was -0.02%.
Work on `COc1ccc(N2CCN(C(=O)CSc3nnc4ncccn34)CC2)cc1` yielded an activation of 0.11%.
With `COc1ccc(OC)c(Cc2cnc3nc(N)nc(N)c3c2C)c1` the activation was -0.29%.
`Clc1ccc(-n2c(SC/C=C/c3ccccc3)nnc2-c2ccco2)cc1` showed an activation of 0.14%.
Work on `CCCCC(=O)Nc1ccc(C(=O)NCCCn2ccnc2)cc1` yielded an activation of 0%.
Molecule `CCOC(=O)[C@]12CCCC3=C1N(CCC3)C(=O)[C@@H](CC(=O)N1CCSCC1)C2` has an activation of -0.2%.
`COC(=O)C1=C(C)N(C)C(=S)NC1c1cc(OC)ccc1OC` (stereo not drawn) was tested, and the activation was 0.24%.
In the case of `O=C(CSc1nnc(COc2ccccc2)n1Cc1ccco1)c1ccc2ccccc2c1`, the activation is reported as 0.09%.
`CCOC(=O)[C@]12CCCC=C1N(CCCOC)C(=O)[C@@H]2CC(=O)N1CCOCC1` showed an activation of 0.35%.
With `Cc1ccc(-n2c(=O)c(C#N)cc3c(=O)n4ccccc4nc32)cc1C` the activation was 2.54%.
`CCCCN1CCN(C(=O)c2ccc3c(c2)NC(=O)C(C)(C)O3)CC1` showed an activation of 0.18%.
In the case of `CN(C)CCN1CCN(c2cc(-c3cccc(Cl)c3)nc3ccnn23)CC1`, the activation is reported as 18.8% (active).
`Cc1ccc(NC(=O)CN(C)C(=O)COC(=O)c2nccnc2N)cc1` was tested, and the activation was 8.05%.
In the case of `Cc1cccn2c(=O)c3cc(C#N)c(=NC(=O)c4cccnc4)n(CC4CCCO4)c3nc12` (stereo not drawn), the activation is reported as 17.3% (active).
For `COCC(=O)N[C@@H]1C[C@@H]2O[C@@H](CO)CC[C@@H]2O[C@@H]1CCc1ccc(-c2ccccc2)cc1`, the activation was -0.04%.
`COC(=O)c1ccc(C(=O)OC)c(NC(=S)N2CCCCC2)c1` gave an activation of -1.87%.
In the case of `c1ccc(-c2cn3cccnc3n2)cc1`, the activation is reported as 32.3% (active).
`CCOC(CNC(=O)C(=O)NCC(c1ccco1)N1CCN(c2ccc(OC)cc2)CC1)OCC` (stereo not drawn) gave an activation of -0.14%.
In the case of `Cc1ccc(S(=O)(=O)N2CCC(C(=O)OCC(=O)N3CC(=O)Nc4ccccc43)CC2)cc1`, the activation is reported as 0.15%.
Work on `C=CCN1C(C(=O)OC)CN(Cc2cn(Cc3ccccc3)nn2)CCS1(=O)=O` (stereo not drawn) yielded an activation of 0.39%.
For `Cc1cc(C)nc(Nc2n[nH]c(-c3ccccc3N)n2)n1`, the activation was 6.37%.
`CN(C)Cc1c(O)ccc2occ(C(O)c3ccccc3)c12` (stereo not drawn) gave an activation of -0.59%.
`O=C(c1ccncc1)N1CC[C@H]2[C@H](CCCN2Cc2ccc(F)cc2)C1` gave an activation of 0.94%.
Molecule `O=C1c2ccccc2NC(c2ccccn2)N1NS(=O)(=O)c1ccccc1` (stereo not drawn) has an activation of 10.7%.
In the case of `CCN(CC(=O)Nc1c(F)cccc1F)C(=O)c1ccc(-c2ccc(C(C)=O)cc2)o1`, the activation is reported as 13.8% (active).
`CC(=O)N1CCc2cc(S(=O)(=O)NCCC(=O)N3CCCC3)ccc21` showed an activation of 0.03%.
In the case of `C/C(N)=C(/C#N)C(=O)COC(=O)c1cc(-c2cccc(Br)c2)nc2ccccc12`, the activation is reported as 0.31%.
In the case of `O=C(NCCC1=CCCCC1)C1CCN(S(=O)(=O)c2ccc(Cl)s2)CC1`, the activation is reported as 0.13%.
For `COc1cccc(/C=C2\CC3(OC(C)=O)CCCN2C3)c1` (stereo not drawn), the activation was 0.57%.
With `CCOC(=O)[C@]12CCCCC/C=C\1N(Cc1ccc(OC)cc1)C(=O)[C@H]2CC(=O)N1CCOCC1` the activation was 0.31%.
For `Cc1cc(C(F)(F)F)c(C#N)c(SCC(=O)NC2CC2)n1`, the activation was -0.4%.
Work on `CCCOc1ccc2c3c(c(=O)oc2c1OCCC)CCC3` yielded an activation of -1.41%.
Work on `CC(=O)O[C@@]1(C(C)=O)CCC2[C@H]3C=C(C)C4=CC(=O)CC[C@@]4(C)C3CC[C@]21C` (stereo partly drawn) yielded an activation of 0.5%.
`Cc1ccccc1NC(=O)COC(=O)c1ccc(Sc2ncn[nH]2)c([N+](=O)[O-])c1` was tested, and the activation was 0.34%.
In the case of `Cc1ccc(NC(=S)NNC(=O)CSc2nnc(SCc3ccccc3Cl)s2)cc1`, the activation is reported as 0.76%.
`COC(=O)c1cccc(Cn2ccc3ccc(-c4ccc5ccn(C(=O)C6CCCCC6)c5c4)cc32)c1` gave an activation of -4.23%.
For `Cc1nc2ccccc2cc1O`, the activation was 41.8% (active).
With `CN(CCc1ccccn1)S(=O)(=O)c1ccc2c3c(cccc13)C(=O)N2` the activation was 41.6% (active).
Molecule `c1cc(-c2ccc3[nH]ccc3c2)n2ccnc2c1` has an activation of 3.83%.
For `CCCCOCCCNC(=O)C[C@H]1C[C@@]2(C(=O)OC)C(=C[C@H](C(C)(C)C)O[C@@H]2C)N(CCc2ccc(OC)c(OC)c2)C1=O`, the activation was -0.83%.
For `CN(C)CCCn1c(N)c(C#N)c2nc(C#N)c(C#N)nc21`, the activation was 78.7% (active).
For `Cc1[nH]c(=O)c(C(=O)/C=C/c2ccccc2)c2c1CCCC2`, the activation was -0.01%.
In the case of `COc1c(N2CCN(C(=S)Nc3ccccc3F)C(C)C2)c(F)cc2c(=O)c(C(=O)O)cn(C3CC3)c12` (stereo not drawn), the activation is reported as 17.9% (active).
`C#CCN([C@H](C(=O)OC)C(C)CC)S(=O)(=O)c1ccccc1Br` (stereo partly drawn) gave an activation of 0.19%.
For `COc1ccc(Cn2cc(CN3[C@@H](CC(C)C)COc4cc(Br)ccc4S3(=O)=O)nn2)cc1`, the activation was 0.02%.
Work on `CC(c1ccc(N)cc1)c1cn(C)c2ccccc12` (stereo not drawn) yielded an activation of 0.46%.
For `Cc1nc2ccc(N)nc2nc1C`, the activation was 55.8% (active).
`C[C@H]1CCC/C=C/C(=O)c2c(O)cc(O)cc2CC(=O)O1` showed an activation of 0.41%.
`CCc1cc(=O)oc2cc(C)cc(OCC(=O)N3CCC[C@@H]3C(=O)O)c12` showed an activation of 2.84%.
Work on `CCN(CC(=O)Nc1c(F)cccc1F)C(=O)c1ccc(-c2ccccc2)cc1` yielded an activation of 0.37%.
`COc1ccc(S[C@]2(C(=O)N(C)C)CC(=O)N(c3ccc(OC)cc3)[C@@H]2c2ccc(OC)cc2)cc1` was tested, and the activation was 0.22%.
For `O=C(c1cccc(C(F)(F)F)c1)N1CC[C@H]2[C@H](CCCN2Cc2cc(F)cc(F)c2)C1`, the activation was 0.19%.
`CN(C(=O)c1ccccn1)c1nnc(-c2ccccn2)s1` was tested, and the activation was 26.2% (active).
With `O=C(NCCN1CCN(Cc2ccccc2)CC1)c1cc2c(=O)[nH]c3ccccc3c2s1` the activation was -1.14%.
`COC(=O)c1cccc(Cn2ccc3ccc(-c4ccc5ccn(C(=O)c6ccccc6C)c5c4)cc32)c1` showed an activation of -10.5%.
`COC(=O)[C@H](C(C)C)N(CCCc1cn(Cc2ccccc2)nn1)S(=O)(=O)c1ccc(F)cc1Br` gave an activation of -0.13%.
Molecule `CC(C)CNc1cccc2c1S(=O)(=O)N(Cc1cn(Cc3ccccc3C(F)(F)F)nn1)Cc1ccccc1O2` has an activation of -7.19%.
Work on `Cc1nc2ccc(C(=O)N3CCN(C(=O)C(C)(C)C)CC3)cc2n1C1CCCC1` yielded an activation of -0.33%.
In the case of `Cn1cccc1/C=N/NC(=O)CNc1cccc2ccccc12`, the activation is reported as 22.8% (active).
In the case of `CNC(=O)COC(=O)c1cc(-c2ccc(OC)cc2)nc2ccccc12`, the activation is reported as 113% (active).
In the case of `O=C1Nc2ccccc2OC1CC(=O)N1CCCCCCC1` (stereo not drawn), the activation is reported as 0.05%.
`Cc1cc(=O)oc2c(C)c(OCC(=O)NCCN3CCOCC3)ccc12` was tested, and the activation was -0.44%.
Molecule `O=C(CSc1nnc(-c2ccccn2)n1-c1ccccc1)Nc1ccc2cn[nH]c2c1` has an activation of 0.28%.
In the case of `COc1ccc2c3c(c(=O)oc2c1OCC(=O)C(C)(C)C)CCCC3`, the activation is reported as 2.75%.
